# Compounds with a hit are over-represented: about 12% of the library has one in this group of screens.
# G9a inh – G9a (human) methyltransferase inhibition. Q96KQ7. G9a H3K9 monomethylation, AlphaScreen, 2 h. Potency, µM (doses to about 102 µM), inactives show at the highest dose activity, negative = inhibition, usual class: inhibitors. hit rate 8.8% among 350,000; also: % is scaled to controls: 0 for no effect and ±100 for the full control effect; nearly all actives have a fitted effect of over 75% in size
# Target sequence (Q96KQ7 913-1193 limits assumed): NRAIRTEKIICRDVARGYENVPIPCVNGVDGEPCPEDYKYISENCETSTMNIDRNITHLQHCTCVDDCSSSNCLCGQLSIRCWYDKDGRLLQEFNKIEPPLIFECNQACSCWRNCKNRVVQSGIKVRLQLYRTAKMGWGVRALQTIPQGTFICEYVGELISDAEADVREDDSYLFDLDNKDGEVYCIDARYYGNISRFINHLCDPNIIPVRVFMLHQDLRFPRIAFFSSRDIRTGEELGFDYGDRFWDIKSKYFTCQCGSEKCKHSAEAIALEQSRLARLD
#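 Enzyme 20 nM + cpd, 15 min RT; add b-H3K9 pep 500 nM / SAM 20 uM; 2 h RT; anti-H3K9me1 Ab 0.5 ug/mL + SA donor / anti-rabbit acceptor beads 20 ug/mL each, 10 min; AlphaScreen read.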
# TDP1 inh – inhibitors of human tyrosyl-DNA phosphodiesterase TDP1; Q9NUW8; recombinant TDP1, AlphaScreen DNA substrate cleavage; Potency, µM (series often up to 130 µM), without a hit: top-dose activity change, negative = inhibition, hits mostly inhibitors; hit rate 0.28% among 350,000; AID 485290; also: % is scaled to controls: 0 for no effect and ±100 for the full control effect; nearly all actives have a fitted effect of over 40% in size
#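 Steps: enzyme plus compound, 15 min RT; add biotin/phosphotyrosine-FITC oligonucleotide (15 nM final), react 5 min; add donor/acceptor beads (10 ug/ml final), 10 min; read AlphaScreen. Tdp1 at 1 nM final.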
# BAZ2B inh – BAZ2B (human) inhibition. hit rate 4.4% among 360,000. Potency, µM (series often up to 114 µM), for the others: at the top dose activity change, negative = inhibition, hits mostly inhibitors. Q9UIF8. AlphaScreen BAZ2B-H3K14Ac peptide displacement; also: % is scaled to controls: 0 for no effect and ±100 for the full control effect; nearly all actives have a fitted effect of over 60% in size
#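 AlphaScreen displacement of biotin-H3(5-23)K14Ac peptide (50 nM final) from BAZ2B (50 nM final) in PBS pH 7.4, 0.01% Tween-20; complex preformed 30 min RT, then compounds (top 110 uM) 30 min RT, beads 20 min dark.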
# Sfp PPTase inh – blocks B. subtilis Sfp PPTase activity | Potency, µM, inactives show largest response in the series, negative = inhibition, hits mostly inhibitors | Biochemical Sfp PPTase activity, qHTS | Q9F4F7 | hit rate 3.5% among 310,000;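 also: the enzyme is Sfp with the accession as filed and its product quenches rhodamine fluorescence; 0% = enzyme reaction without inhibitor and -100% = no enzyme wells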
#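 After 15 min at room temperature with compound, 15 nM Sfp received 5 uM rhodamine-CoA plus 12.5 uM BHQ-2-ybbR (50 mM Hepes pH 7.6, 10 mM MgCl2). Rate came from the fluorescence difference over 30 min, ex 525/em 598 nm.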
# HP1b chromo inh – HP1-beta chromodomain-methylated histone interaction inhibition | hit rate 0.56% among 390,000 | AID 540317 | Potency, µM (series often up to 114 µM), for inactives: at the highest dose activity change, negative = inhibition, most hits filed as inhibitors | AlphaScreen HP1-beta / biotin-H3K9me3 peptide binding | P83916; also: nearly all actives have a fitted effect of over 70% in size
# Target sequence (P83916 whole entry, looked up): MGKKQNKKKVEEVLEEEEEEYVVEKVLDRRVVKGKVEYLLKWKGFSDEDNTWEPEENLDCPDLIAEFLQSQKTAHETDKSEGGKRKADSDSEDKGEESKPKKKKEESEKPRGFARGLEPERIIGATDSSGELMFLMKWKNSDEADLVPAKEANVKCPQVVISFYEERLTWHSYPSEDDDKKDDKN
#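 HP1-beta protein (50 nM final) preincubated 30 min at room temperature with biotinylated H3(1-18)K9me3 peptide (50 nM) in PBS pH 7.4, 0.01% Tween-20, then compound added for 30 min. AlphaScreen streptavidin donor/nickel chelate acceptor beads (10 ug/mL final), 30 min dark, luminescence read.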
# JMJD2A Tudor – blocks the human JMJD2A Tudor domain; O75164; AlphaScreen JMJD2A-Tudor / H3K4me3 peptide binding; Potency, µM (series often up to 114 µM), inactives show at the highest dose activity change, negative = inhibition, usual class: inhibitors; hit rate 4.4% among 390,000; AID 504339; also: % is scaled to controls: 0 for no effect and ±100 for the full control effect; nearly all actives have a fitted effect of over 50% in size
# * marks the source's active call; other numbers are inactive results; ? = inconclusive; / = no result given; ! = not active in a repeat; [ ] = remark or other dose. Calls follow the shape of the dose curve; as a rule, active = well fitted curve in the direction sought with a large enough effect; inconclusive = small, poorly fitted or top-dose-only effect, or another doubt; inactive = no such curve, though single readings can be large; an effect the other way counts as inactive or inconclusive. Potency is read from the fitted curve at half-maximal effect.
SMILES,G9a inh,TDP1 inh,BAZ2B inh,Sfp PPTase inh,HP1b chromo inh,JMJD2A Tudor
COCCSc1ccccc1C(=O)NCc1ccco1,?,-10.9%,-1.0%,17.8µM*,9.8%,-30.4%
COc1ccc(-c2cnnc(N/N=C/c3ccc(O)c(O)c3)n2)cc1,-7.7%,2.3%,44.7µM*,-25.2%,-32.9%,39.8µM*
COc1cccc(C(=O)NC(=S)Nc2ccc(Cl)c(C(=O)O)c2)c1,?,2.0%,?,?,-14.2%,-19.7%
CC(Sc1nnc(-c2ccccc2F)o1)C(=O)Nc1ccc(N2CCOCC2)cc1 (centres undefined),?,-3.4%,10.0%,/,7.1%,-8.9%
COc1ccc(-c2ccc(/C=N/N3C(=O)C4C5C=CC(C6CC56)C4C3=O)o2)c([N+](=O)[O-])c1 (centres undefined),?,7.0%,?,7.9%,-17.7%,?
CC(C)c1ccc(Nc2nnc(SCC(=O)Nc3ncc(S(=O)(=O)c4ccc([N+](=O)[O-])cc4)s3)s2)cc1,35.5µM*,2.7%,-20.4%,1.6%,13.5%,-13.6%
COc1ccc(CN2CCN(c3ncccn3)CC2)c(C)c1C,4.47µM*,/,56.2µM*,-21.1%,?,17.8µM*
COc1cccc(/C(C)=N/NC(=O)c2ccc(N(C)C)cc2)c1,/,6.7%,-29.6%,-0.5%,30.5%,-15.5%
CCOc1cc(C2C(C(=O)c3ccco3)=C(O)C(=O)N2CC2CCCO2)ccc1O (centres undefined),44.7µM*,-8.3%,-20.1%,3.6%,0.1%,-15.8%
COc1ccc(NC(=O)/C=C/c2cccc(F)c2)cn1,2.1%[59 µM],0.0%,-4.8%,13.4%,8.7%,-30.5%
CCOc1ccc(-c2nc(SCC(=O)Nc3cc(F)ccc3F)n3[nH]c(=O)cc3n2)cc1,-5.7%[59 µM],/,-36.4%,/,-5.8%,?
Cc1cc(C)c2nc(-c3ccccn3)cc(C(=O)N3CCCC3)c2c1,?,5.6%,8.1%,?,26.5%,-13.8%
CCn1c(-c2c[nH]c3ccccc23)n[nH]c1=S,1.26µM*,?,1.2%,-6.9%,-14.6%,3.98µM*
O=C(O)C(Cc1ccccc1)N1C(=O)/C(=C/c2cccc3ccccc23)SC1=S (centres undefined),?,5.3%,56.2µM*,-19.5%,/,/
Cc1nnc(SCC(=O)NC2CC2)n1CC1CCCO1 (centres undefined),-7.6%,0.0%,-3.6%,0.8%,25.7%,7.9%
COc1ccccc1CNC(=O)CSc1nc(-c2ccccc2)cn1N,-35.4%[12.7 µM],9.5%,?,-14.4%,2.5%,-24.2%
CC(=O)c1c(C)oc2c1cc(NS(=O)(=O)c1ccc(C(C)(C)C)cc1)c1ccccc12,-9.4%[59 µM],4.8%[2.28 µM],-29.4%,/,14.9%,-30.7%
COc1ccc(/C=C/C(=O)OCC(=O)NCCC2=CCCCC2)cc1,-0.6%,2.9%,10.4%,-10.9%,31.7%,6.8%
Cc1ccc(Cl)cc1N1CCN(CCNC(=O)Nc2ccccc2Cl)CC1,-13.4%[59 µM],0.0%,-14.6%,/,14.6%,-31.5%
COc1ccc(Cl)cc1Nc1nc(-c2sc(NC(=O)c3ccco3)nc2C)cs1,?,6.4%,?,?,-4.6%,?
Cc1ccc(NC(=O)CSc2cccc[n+]2[O-])c([N+](=O)[O-])c1,-33.0%,2.6%,-14.3%,18.6%,34.9%,-5.3%
Nc1ccc(S(=O)(=O)N2CCN(S(=O)(=O)c3ccc4c(c3)OCCO4)CC2)cc1,/,-0.4%,/,/,/,-5.4%
CCCCNC(=O)C(c1ccc(OCC(=O)OC)c(C(=O)OC)c1)N(CCc1ccccn1)C(=O)CCCCCN1C(=O)NC(c2ccc(-c3ccccc3)cc2)C(C(=O)OCc2ccccc2)=C1C (centres undefined),/,8.7%,/,15.3%,/,/
Cc1ccc2ccc3cccc4ccc1c2c34,-2.6%[0.501 µM],56.2µM*,343.4%,/,376.7%,216.6%
COc1cccc(C2C(C(=O)c3cc4ccccc4o3)=C(O)C(=O)N2CCN2CCOCC2)c1 (centres undefined),44.7µM*,-4.2%,-13.3%,14.2%,7.2%,-24.2%
SMILES,G9a inh,TDP1 inh,BAZ2B inh,Sfp PPTase inh,HP1b chromo inh,JMJD2A Tudor
CC(NC(=O)CCCCCN1C(=O)c2ccccc2C1=O)c1ccc2c(c1)CCCC2 (centres undefined),8.91µM*,2.8%,4.9%,-18.1%,10.5%,-35.4%
CC1Cc2cc(/C(O)=C3/C(=O)C(=O)N(CCN4CCOCC4)C3c3ccc([N+](=O)[O-])cc3)ccc2O1 (centres undefined),79.4µM*,4.0%,?,-8.4%,9.0%,?
COc1ccccc1NC(=O)Nc1cc(F)ccc1F,-36.2%,-1.8%,-11.5%,11.2%,41.7%,5.4%
O=C(Nc1ccccc1)C1=C(N2CCOCC2)/C(=C/c2cccnc2)CC1,?,-4.5%,-22.2%,5.3%,14.8%,-3.7%
CCN(CC)C(=O)CSc1nnc(-c2c[nH]c3ccccc23)o1,30.1%[0.501 µM],/,37.7%,16.6%,16.6%,-10.3%
COc1cc([N+](=O)[O-])ccc1NC(=O)/C=C/C(=O)O,50.1µM*,2.6%,5.9%,-25.1%,13.9%,-16.2%
Cc1ccc(C)c(OCCC(=O)OCC(=O)Nc2cc(S(=O)(=O)N3CCOCC3)ccc2C)c1,?,-4.2%[0.505 µM],5.9%,/,1.1%,?
CCc1cc2ccc(OC)cc2nc1SCC(=O)NNC(=O)c1ccco1,50.1µM*,6.1%,-20.8%,-4.9%,31.1%,-15.4%
COc1ccc(C)cc1-n1[nH]nnc1=S,6.31µM*,7.4%,-22.5%,-81.8%,-17.4%,25.1µM*
Cc1cc(=O)[nH]c(SCC(=O)Nc2ncc(S(=O)(=O)c3ccc([N+](=O)[O-])cc3)s2)n1,44.7µM*,5.4%,-13.1%,-4.0%,?,-25.0%
C#CCOCCOCCOCCNc1nc(OC)nc(N2CCN(C(=O)[C@H](CCC(=O)O)n3cc(C(N)CO)nn3)CC2)n1 (some centres undefined),-5.7%[2.33 µM],-18.8%,79.4µM*,/,-11.5%,79.4µM*
CCN1C(=O)/C(=C/c2ccc(C)s2)NC1=S,12.6µM*,0.0%,-34.3%,7.2%,26.2%,-25.5%
Cc1cc(Cl)c(OCCOCCN2CCC(C)CC2)c(Br)c1,?,-5.1%,?,-4.6%,-19.6%,7.94µM*
CCN1CCc2[nH]c3ccccc3c2C1,25.5%,/,-1.8%,-15.4%,41.3%,-4.0%

# Compound activity from PubChem.
